Bioassay records: PubChem BioAssay, Sanford-Burnham Center for Chemical Genomics
TROY signal inh: blocks TROY-dependent signaling in reporter cells. Q293 LMP1-TROYcd NF-kB luciferase reporter, 4 h. inhibition, % at 10 µM. 0.98% of 360,000 active. AID 1347056;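 active = compounds whose plate-normalised and pattern-corrected inhibition of the luciferase reporter signal at the single screening dose is 50% or more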
CF NFkB block: inhibitors of cystic fibrosis induced NF-kB; KKLEB NF-kB-GFP reporter, PAF-induced, GFP fluorescence overnight; inhibition, % at 5 µM; 0.86% of 360,000 active; AID 588850;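 active = at least 50% inhibition at 5 µM, scaled per plate between neutral and stimulator controls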;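 also: PAF is a Pseudomonas aeruginosa culture filtrate used as stimulus; plate controls were PAF-stimulated DMSO wells for no effect and unstimulated DMSO wells for full effect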
HIF-2a block: blocks HIF-2a reporter activity; 786-0 RCC cells HIF-2a reporter, luciferase luminescence, overnight; inhibition, % at 18.8 µM; 0.72% of 360,000 active; AID 624352;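 active = inhibition of the luminescence signal of 40% or more relative to plate controls, in a single-dose primary screen at 18.75 µM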
TWEAK-Fn14 inh: inhibitors of TWEAK-Fn14 interaction signaling; TWEAK-stimulated Fn14 reporter cells, luciferase luminescence, 8 h; inhibition, % at 10 µM; 2% of 360,000 active; AID 1159606; in the data active = inhibition above about 50%
KKLEB cytotox: counter-screen for CF NF-kB inhibitors: cytotoxicity; KKLEB CF airway cells viability, ATPlite luminescence, overnight; hits give low values; cells stimulated with P. aeruginosa culture filtrate; activity change (cytotoxicity), % at 5 µM; 0.36% of 360,000 active;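 active = corrected activity change at or below -50% at 5 µM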
Peg3 promoter: inhibitors of Peg3 promoter; HeLa PEG-Prom luciferase reporter, luminescence, overnight; inhibition, % at 20 µM; 1.7% of 360,000 active; AID 588405;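 active = inhibition of at least 50% at 20 µM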
Starred values were filed as active, the others as inactive. Only some compounds are listed: those with a hit (about 4% of all), similar ones and a draw of the others.

What do the screens show for `CC(C)C1C(=O)N(Cc2cn(CCC3OCCO3)nn2)CCS(=O)(=O)N1Cc1ccc(-c2ccc(Cl)c(Cl)c2)cc1` (centres undefined)?
TROY signal inh: 18.2; CF NFkB block: 31.0; HIF-2a block: -32.9; TWEAK-Fn14 inh: 25.2; KKLEB cytotox: -8.9; Peg3 promoter: 59.9*

How did O=C(CCN1C(=O)/C(=C/c2ccccc2)SC1=S)Nc1ccccn1 do in these assays?
TROY signal inh: 20.1; CF NFkB block: -1.9; HIF-2a block: 7.7; TWEAK-Fn14 inh: -2.1; KKLEB cytotox: 11.8; Peg3 promoter: 19.8

How did COc1ccc(C(=O)/C=C/c2ccc(N3CCCCC3)c([N+](=O)[O-])c2)c(OC)c1 do in these assays?
TROY signal inh: -10.5; CF NFkB block: -7.7; HIF-2a block: 40.6*; TWEAK-Fn14 inh: 14.0; KKLEB cytotox: 3.8; Peg3 promoter: 38.9

What do the screens show for `Cc1cccc(C)c1N(CC(=O)Nc1cc(Cl)ccc1Oc1ccccc1)S(C)(=O)=O`?
TROY signal inh: 51.7*; CF NFkB block: 13.4; HIF-2a block: 14.2; TWEAK-Fn14 inh: 9.7; KKLEB cytotox: -11.7; Peg3 promoter: 12.3

What do the screens show for `c1cc2c(cc1C1CCCCC1)c1c3n2CCCNC3CCC1` (centres undefined)?
TROY signal inh: -14.9; CF NFkB block: 20.1; HIF-2a block: 31.4; TWEAK-Fn14 inh: -23.0; KKLEB cytotox: -16.1; Peg3 promoter: 103.9*

What do the screens show for `CCOC(=O)Nc1cccc(OCC(=O)Nc2ccccc2OCC)c1`?
TROY signal inh: 11.9; CF NFkB block: 5.6; HIF-2a block: 0.2; TWEAK-Fn14 inh: -9.8; KKLEB cytotox: -0.7; Peg3 promoter: -9.9

Results for COc1ccc(-n2c(C)cc(C(=O)COc3ccc(C)nc3[N+](=O)[O-])c2C)cc1 ?
TROY signal inh: 57.9*; CF NFkB block: -4.5; HIF-2a block: 34.2; TWEAK-Fn14 inh: 49.8; KKLEB cytotox: 11.0; Peg3 promoter: -14.9

Results for CCc1nnc(NC(=O)Nc2ccccc2OC)s1 ?
TROY signal inh: -62.1; CF NFkB block: 15.2; HIF-2a block: -293.0; TWEAK-Fn14 inh: 4.6; KKLEB cytotox: 3.4; Peg3 promoter: -153.4

Results for COc1cccc(N2C(C(C)=O)=NN(c3ccccc3)C2c2ccc(N3CCOCC3)cc2)c1 (centres undefined) ?
TROY signal inh: 43.1; CF NFkB block: -7.1; HIF-2a block: -121.6; TWEAK-Fn14 inh: 55.0*; KKLEB cytotox: -16.6; Peg3 promoter: -100.7

How did COc1ccccc1N(Cc1ccccc1)S(=O)(=O)c1cccc(C(=O)Nc2cc(C)ccn2)c1 do in these assays?
TROY signal inh: 55.2*; CF NFkB block: -8.4; HIF-2a block: -8.2; TWEAK-Fn14 inh: 66.2*; KKLEB cytotox: -10.2; Peg3 promoter: -62.4

Results for O=C1NC[C@H](CCCCN2C[C@H](Cc3ccccc3)N(CCc3ccccc3)C(=O)C2=O)N(CCc2ccc(O)cc2)C1=O ?
TROY signal inh: -1.2; HIF-2a block: -2.6; TWEAK-Fn14 inh: 36.7

Results for O=C(N/N=C/c1cccc(O)c1)c1ccc(COc2ccccc2Br)cc1 ?
TROY signal inh: 29.5; CF NFkB block: -34.1; HIF-2a block: -36.0; TWEAK-Fn14 inh: -2.8; KKLEB cytotox: 4.7; Peg3 promoter: -1.2

How did CCN(CC)S(=O)(=O)c1ccc(C(=O)OCn2c(SC)nnc(C)c2=O)cc1 do in these assays?
TROY signal inh: 21.3; CF NFkB block: -10.9; HIF-2a block: 15.0; TWEAK-Fn14 inh: 21.3; KKLEB cytotox: 12.7; Peg3 promoter: 6.9

Results for Cc1cc(C)c(NC(=O)Cn2cnc3c(oc4ccccc43)c2=O)c(C)c1 ?
TROY signal inh: -14.2; CF NFkB block: 0.6; HIF-2a block: -12.2; TWEAK-Fn14 inh: 1.1; KKLEB cytotox: -10.5; Peg3 promoter: 7.3

What do the screens show for `COc1ccccc1-c1nc2c(c(SCC(=O)N3CCCCC3)n1)Cc1c(CO)cnc(C)c1O2`?
TROY signal inh: 4.0; CF NFkB block: 9.5; HIF-2a block: 8.0; TWEAK-Fn14 inh: 8.1; KKLEB cytotox: 1.8; Peg3 promoter: 29.8

How did COc1ccc(/C=C/C(=O)Oc2ccc(/C=N/NC(=O)c3ccccc3)cc2)cc1OC do in these assays?
TROY signal inh: -14.2; CF NFkB block: 51.5*; HIF-2a block: -37.9; TWEAK-Fn14 inh: -49.9; KKLEB cytotox: -68.2*; Peg3 promoter: -78.1

Results for CCc1cc2c(Nc3ccccc3O)nc(C)nc2s1 ?
TROY signal inh: -8.4; CF NFkB block: -20.4; HIF-2a block: 10.2; TWEAK-Fn14 inh: 2.1; KKLEB cytotox: 4.0; Peg3 promoter: 19.2

Results for O=C(Nc1nc(-c2ccc(Cl)cc2)cs1)c1cccnc1 ?
TROY signal inh: 0.1; CF NFkB block: -14.5; HIF-2a block: -34.7; TWEAK-Fn14 inh: 12.0; KKLEB cytotox: 13.7; Peg3 promoter: -12.0

How did COC1=CC(=O)C=C(OC)C1=O do in these assays?
TROY signal inh: -14.4; CF NFkB block: 24.1; HIF-2a block: 6.3; TWEAK-Fn14 inh: 28.2; KKLEB cytotox: -9.2; Peg3 promoter: 102.3*

What do the screens show for `CC1(C)CC(NC(=O)c2ccc(Cl)cc2)CC(C)(C)N1`?
TROY signal inh: 6.2; CF NFkB block: -10.5; HIF-2a block: 12.0; TWEAK-Fn14 inh: 74.5*; KKLEB cytotox: 8.5; Peg3 promoter: -0.4

Results for c1ccc(CCNc2ncnc3ccccc23)cc1 ?
TROY signal inh: 24.8; CF NFkB block: 46.5; HIF-2a block: -166.7; TWEAK-Fn14 inh: 67.9*; KKLEB cytotox: -13.3; Peg3 promoter: -268.4

What do the screens show for `O=C(O)c1cc(N/N=C/c2cccc3ccccc23)ccc1Cl`?
TROY signal inh: -19.0; CF NFkB block: -17.0; HIF-2a block: -185.2; TWEAK-Fn14 inh: 100.7*; KKLEB cytotox: 0.3; Peg3 promoter: -276.4

How did COc1ccc(CC(=O)Nc2ccc3c(C)cc(=O)oc3c2)cc1OC do in these assays?
TROY signal inh: -13.7; CF NFkB block: 8.7; HIF-2a block: -16.8; TWEAK-Fn14 inh: -41.8; KKLEB cytotox: 4.8; Peg3 promoter: 6.8

What do the screens show for `CC(=O)Nc1ccc(S(=O)(=O)N2CC(=O)NC(=O)C2)cc1`?
TROY signal inh: 0.4; CF NFkB block: 9.7; HIF-2a block: 12.1; TWEAK-Fn14 inh: 0.3; KKLEB cytotox: 15.0; Peg3 promoter: -25.3

Results for CCCN1CCN(CCCNC(=O)Cn2nc(C)n3c(cc4cc(OC)ccc43)c2=O)CC1 ?
TROY signal inh: -18.5; CF NFkB block: 8.3; HIF-2a block: 5.3; TWEAK-Fn14 inh: -13.9; KKLEB cytotox: 3.3; Peg3 promoter: -2.3

What do the screens show for `Cc1ccsc1-c1nc(C(N)=O)c2[nH]c(=O)n(-c3ccc(Cl)cc3)c2n1`?
TROY signal inh: -11.7; CF NFkB block: 44.2; HIF-2a block: 10.3; TWEAK-Fn14 inh: -28.8; KKLEB cytotox: -45.0; Peg3 promoter: 76.2*

How did CCC1CCC2(CC1)NC(CO)(CO)CO2 (centres undefined) do in these assays?
TROY signal inh: 9.5; CF NFkB block: 7.5; HIF-2a block: 7.4; TWEAK-Fn14 inh: -2.9; KKLEB cytotox: -7.2; Peg3 promoter: -0.6
